What was measured:
Conditions in all cases: concentration: 1 μM, replicates: in singlicate; n = 1
AMPK-alpha2 = tested on: T1, AMPK-alpha2
T1 construct: gene PRKAA2

ANKK1 = tested on: ANKK1
ARK5 = tested on: T2, ARK5
T2 construct: gene NUAK1

ASK1 = tested on: T3, ASK1
T3 construct: gene MAP3K5

ASK2 = tested on: T4, ASK2
T4 construct: gene MAP3K6

AURKA = tested on: AURKA
AURKB = tested on: AURKB
AURKC = tested on: AURKC
AXL = tested on: AXL
BIKE = tested on: T5, BIKE
T5 construct: gene BMP2K
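Also: KINOMEscan kinase panel screen.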

Compound | %Inh (AMPK-alpha2) [%] | %Inh (ANKK1) [%] | %Inh (ARK5) [%] | %Inh (ASK1) [%] | %Inh (ASK2) [%] | %Inh (AURKA) [%] | %Inh (AURKB) [%] | %Inh (AURKC) [%] | %Inh (AXL) [%] | %Inh (BIKE) [%]
O=c1cc(N2CCOCC2)nc2n(Cc3cccc(Cl)c3Cl)c(C3CC3)nn12 [GSK2358994] | 0 | 0 | 0 | 0 | 0 | 0 | 4 | 0 | 3 | 0
COc1cc2ncn(-c3cc(OCc4sccc4Cl)c(C(N)=O)s3)c2cc1OC [GSK448459] | 0 | 0 | 15 | 0 | 0 | 0 | 12 | 41 | 10 | 90
Cn1ccc2ncnc(Oc3ccc(NC(=O)Nc4ccncc4)c(Cl)c3)c21 | 5 | 0 | 14 | 0 | 0 | 0 | 3 | 0 | 0 | 0
O=C(NCCCN1CCOCC1)c1cccc(Nc2nccc(Nc3ccc(Oc4ccccc4)cc3)n2)c1 [GW663929] | 0 | 20 | 29 | 3 | 0 | 36 | 11 | 14 | 11 | 27
NS(=O)(=O)c1cccc(-c2ccc3nccc(-c4cccc(S(N)(=O)=O)c4)c3c2)c1 [GW867253] | 6 | 0 | 0 | 0 | 0 | 19 | 45 | 0 | 0 | 0
Cc1ccc(NC(=O)c2ccnc(N3CCN(C)CC3)c2)cc1-c1ccc(C(=O)NCC2CC2)cc1 [GW775604] | 0 | 0 | 0 | 0 | 0 | 0 | 2 | 0 | 0 | 0
c1ccc(-c2cc(-c3c[nH]nc3-c3ccccn3)ccn2)cc1 [GW576604] | 0 | 0 | 0 | 4 | 0 | 14 | 0 | 3 | 0 | 23
Cl.Nc1ncnc2occ(-c3ccc(NC(=O)Nc4cc(C(F)(F)F)ccc4F)cc3)c12 [SB-707548] | 22 | 77 | 21 | 32 | 0 | 53 | 96.7 | 53 | 97.7 | 10
Fc1ccc(-c2ncn(CCCN3CCOCC3)c2-c2cccnc2)cc1 [SB-211743] | 12 | 0 | 12 | 0 | 0 | 15 | 31 | 5 | 0 | 0
Cc1nnc(-c2ccc3ncc(-c4ccc(S(C)=O)cc4)n3c2)o1 (stereo not shown) | 0 | 0 | 0 | 0 | 9 | 18 | 21 | 0 | 11 | 0
CN(C1=C(c2ccccc2)C(=O)NC1=O)c1ccccc1 [SB-334860] | 23 | 9 | 42 | 12 | 0 | 21 | 10 | 0 | 0 | 0
CCc1nc(-c2cccc(C)c2)c(-c2ccnc(NCc3ccccc3)c2)s1 | 5 | 0 | 15 | 0 | 0 | 0 | 14 | 0 | 0 | 0
COc1ccc(COc2cc(-n3cnc4ccccc43)sc2C(N)=O)cc1 [GSK1024304] | 0 | 8 | 14 | 0 | 0 | 2 | 0 | 12 | 0 | 25
NS(=O)(=O)c1cccc(-c2ccc3ncc(N4CCOCC4)nc3c2)c1 [GSK1535721] | 12 | 15 | 0 | 0 | 0 | 19 | 0 | 0 | 2 | 0
NS(=O)(=O)CCc1cccc(Nc2nccc(-c3c(-c4cccc(NC(=O)c5c(F)cccc5F)c4)nn4ccccc34)n2)c1 [GSK336735] | 33 | 83 | 84 | 2 | 0 | 93.5 | 81 | 72 | 90.5 | 27
N#Cc1ccc(-c2cc(-c3c[nH]nc3-c3ccccn3)ccn2)cc1 [GW693028] | 49 | 0 | 27 | 0 | 0 | 0 | 32 | 0 | 0 | 11

— publication PMC5540273 (PLoS ONE, 2017)
